According to PubChem BioAssay AID1159580 (chemical genetic matrix, 2015):
Among all 5,500 compounds or so, about 2,000 (36%) were called active. Not shown: some 18% with an inconclusive outcome. Rule as the data show it: active = normalized growth mostly below about 0.91 (no sharp cut-off); inconclusive = no clear call, values can overlap the other calls; inactive = mostly above about 0.92. Some of the results follow.

Assay: chemical genetic growth profiling, strain panel (AID 1159580);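 also: tested at 20 µM; growth read once vehicle control cultures reached saturation at 30 °C; 1 = growth at the plate median or of vehicle wells; lower values mean less growth of the strain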
Settings: growth OD
[1] = S. cerevisiae deletion strains, locus YDL101C, strain DUN1, hits give low values
[2] = S. cerevisiae deletion strains, locus YHR030C, strain SLT2, hits give low values

Measured: normalized growth

C/C(=C\C(=O)Nc1ccc(F)cc1)Nc1ccc(F)cc1
inactive: S. cerevisiae deletion strains, locus YAL013W, strain DEP1, hits give low values 1 | S. cerevisiae deletion strains, locus YBR229C, strain ROT2, hits give low values 1.01 | S. cerevisiae deletion strains, locus YCL061C, strain MRC1, hits give low values 1.04 | [1] 1.05 | S. cerevisiae deletion strains, locus YDR150W, strain NUM1, hits give low values 1.04 | S. cerevisiae deletion strains, locus YEL061C, strain CIN8, hits give low values 0.973 | S. cerevisiae deletion strains, locus YGR078C, strain PAC10, hits give low values 1.03 | S. cerevisiae deletion strains, locus YGR229C, strain SMI1, hits give low values 0.979 | [2] 1.02 | S. cerevisiae deletion strains, locus YHR087W, strain rtc3, hits give low values 0.971 | S. cerevisiae deletion strains, locus YJR043C, strain POL32, hits give low values 1.02 | S. cerevisiae deletion strains, locus YJR075W, strain HOC1, hits give low values 1 | S. cerevisiae deletion strains, locus YKL190W, strain CNB1, hits give low values 1.01 | S. cerevisiae deletion strains, locus YLR039C, strain RIC1, hits give low values 1.05 | S. cerevisiae deletion strains, locus YLR058C, strain SHM2 (second series), hits give low values 0.998 | S. cerevisiae deletion strains, locus YLR085C, strain ARP6, hits give low values 0.975 | S. cerevisiae deletion strains, locus YLR262C, strain YPT6, hits give low values 0.989 | S. cerevisiae deletion strains, locus YML094W, strain GIM5, hits give low values 0.982 | S. cerevisiae deletion strains, locus YMR219W, strain ESC1, hits give low values 1 | S. cerevisiae deletion strains, locus YMR263W, strain SAP30, hits give low values 1.01 | S. cerevisiae deletion strains, locus YNL153C, strain GIM3, hits give low values 1.04 | S. cerevisiae deletion strains, locus YNL298W, strain CLA4 (second series), hits give low values 1 | S. cerevisiae deletion strains, locus YNL322C, strain KRE1, hits give low values 1 | S. cerevisiae deletion strains, locus YNR030W, strain Alg12, hits give low values 1 | S. cerevisiae deletion strains, locus YOL006C, strain TOP1, hits give low values 1.04 | S. cerevisiae deletion strains, locus YPL055C, strain LGE1, hits give low values 0.976 | S. cerevisiae deletion strains, locus YPL241C, strain CIN2, hits give low values 0.999 | S. cerevisiae deletion strains, locus YPR135W, strain CTF4, hits give low values 1.05 | S. cerevisiae strains, strain wild type, hits give low values 1

CC(C)(C)c1ccc(N/N=C(\C#N)C(N)=O)cc1
active: S. cerevisiae deletion strains, locus YAR019C, strain CDC15, hits give low values 0.111 | S. cerevisiae deletion strains, locus YBL105C, strain PKC1, hits give low values 0.0972 | S. cerevisiae deletion strains, locus YBR135W, strain CKS1, hits give low values 0.109 | S. cerevisiae deletion strains, locus YBR136W, strain MEC1, hits give low values 0.109 | S. cerevisiae deletion strains, locus YBR160W, strain CDC28, hits give low values 0.114 | S. cerevisiae deletion strains, locus YDL017W, strain CDC7, hits give low values 0.0979 | S. cerevisiae deletion strains, locus YDL028C, strain MPS1, hits give low values 0.117 | [1] 0.115 | S. cerevisiae deletion strains, locus YDL108W, strain KIN28, hits give low values 0.11 | S. cerevisiae deletion strains, locus YDL132W, strain cdc53, hits give low values 0.142 | S. cerevisiae deletion strains, locus YDL214C, strain PRR2, hits give low values 0.114 | S. cerevisiae deletion strains, locus YDR052C, strain DBF4, hits give low values 0.146 | S. cerevisiae deletion strains, locus YDR054C, strain cdc34, hits give low values 0.107 | S. cerevisiae deletion strains, locus YDR226W, strain ADK1, hits give low values 0.117 | S. cerevisiae deletion strains, locus YDR477W, strain SNF1, hits give low values 0.103 | S. cerevisiae deletion strains, locus YER123W, strain YCK3, hits give low values 0.104 | S. cerevisiae deletion strains, locus YER133W, strain GLC7, hits give low values 0.133 | S. cerevisiae deletion strains, locus YFL009W, strain cdc4, hits give low values 0.105 | S. cerevisiae deletion strains, locus YFL029C, strain CAK1, hits give low values 0.11 | S. cerevisiae deletion strains, locus YFR003C, strain YPI1, hits give low values 0.0948 | S. cerevisiae deletion strains, locus YFR019W, strain FAB1, hits give low values 0.103 | S. cerevisiae deletion strains, locus YFR028C, strain CDC14, hits give low values 0.108 | S. cerevisiae deletion strains, locus YGR040W, strain KSS1, hits give low values 0.108 | S. cerevisiae deletion strains, locus YGR052W, strain FMP48, hits give low values 0.145 | S. cerevisiae deletion strains, locus YGR092W, strain DBF2, hits give low values 0.101 | [2] 0.189 | S. cerevisiae deletion strains, locus YHR079C, strain IRE1, hits give low values 0.214 | S. cerevisiae deletion strains, locus YHR082C, strain KSP1, hits give low values 0.225 | S. cerevisiae deletion strains, locus YHR205W, strain SCH9, hits give low values 0.000939 | S. cerevisiae deletion strains, locus YIL147C, strain SLN1, hits give low values 0.107 | S. cerevisiae deletion strains, locus YJL095W, strain BCK1, hits give low values 0.166 | S. cerevisiae deletion strains, locus YJL128C, strain PBS2, hits give low values 0.0973 | S. cerevisiae deletion strains, locus YJL157C, strain FAR1, hits give low values 0.112 | S. cerevisiae deletion strains, locus YJR016C, strain ILV3, hits give low values 0.101 | S. cerevisiae deletion strains, locus YJR066W, strain TOR1 (second series), hits give low values 0.0973 | S. cerevisiae deletion strains, locus YJR066W, strain TOR1, hits give low values 0.207 | S. cerevisiae deletion strains, locus YKL048C, strain ELM1, hits give low values 0.134 | S. cerevisiae deletion strains, locus YKL067W, strain YNK1, hits give low values 0.118 | S. cerevisiae deletion strains, locus YKL101W, strain HSL1, hits give low values 0.103 | S. cerevisiae deletion strains, locus YKL193C, strain SDS22, hits give low values 0.109 | S. cerevisiae deletion strains, locus YKL203C, strain TOR2, hits give low values 0.112 | S. cerevisiae deletion strains, locus YLR113W, strain HOG1, hits give low values 0.212 | S. cerevisiae deletion strains, locus YLR133W, strain CKI1, hits give low values 0.0995 | S. cerevisiae deletion strains, locus YLR403W, strain SFP1, hits give low values 0.00739 | S. cerevisiae deletion strains, locus YML070W, strain DAK1, hits give low values 0.116 | S. cerevisiae deletion strains, locus YMR001C, strain CDC5, hits give low values 0.112 | S. cerevisiae deletion strains, locus YMR205C, strain PFK2 (second series), hits give low values 0.0978 | S. cerevisiae deletion strains, locus YMR277W, strain FCP1, hits give low values 0.105 | S. cerevisiae deletion strains, locus YNL006W, strain LST8, hits give low values 0.0902 | S. cerevisiae deletion strains, locus YNL020C, strain ARK1, hits give low values 0.0965 | S. cerevisiae deletion strains, locus YNL161W, strain CBK1, hits give low values 0.112 | S. cerevisiae deletion strains, locus YNL183C, strain NPR1, hits give low values 0.135 | S. cerevisiae deletion strains, locus YNL207W, strain RIO2, hits give low values 0.102 | S. cerevisiae deletion strains, locus YNL222W, strain SSU72, hits give low values 0.107 | S. cerevisiae deletion strains, locus YNL307C, strain MCK1 (second series), hits give low values 0.109 | S. cerevisiae deletion strains, locus YOL078W, strain AVO1, hits give low values 0.108 | S. cerevisiae deletion strains, locus YOL136C, strain PFK27, hits give low values 0.122 | S. cerevisiae deletion strains, locus YOR061W, strain CKA2, hits give low values 0.092 | S. cerevisiae deletion strains, locus YOR119C, strain RIO1, hits give low values 0.119 | S. cerevisiae deletion strains, locus YOR231W, strain MKK1, hits give low values 0.249 | S. cerevisiae deletion strains, locus YOR329C, strain SCD5, hits give low values 0.101 | S. cerevisiae deletion strains, locus YPL031C, strain PHO85, hits give low values 0.103 | S. cerevisiae deletion strains, locus YPL153C, strain RAD53, hits give low values 0.0998 | S. cerevisiae deletion strains, locus YPL204W, strain HRR25, hits give low values 0.108 | S. cerevisiae deletion strains, locus YPL209C, strain IPL1, hits give low values 0.0972 | S. cerevisiae deletion strains, locus YPL256C, strain CLN2, hits give low values 0.243 | S. cerevisiae deletion strains, locus YPR025C, strain CCL1, hits give low values 0.112 | S. cerevisiae deletion strains, locus YPR106W, strain ISR1, hits give low values 0.107 | S. cerevisiae deletion strains, locus YPR111W, strain DBF20, hits give low values 0.131 | S. cerevisiae deletion strains, strain NNK1, hits give low values 0.105 | S. cerevisiae deletion strains, strain TSCII, hits give low values 0.106
